From PubChem BioAssay come the findings set out here.

Assay [1] can be described thus: antimalarial activity against Dd2 strain (AID 2302;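 active = growth inhibition above 50% at the single 2 µM test dose, taken to imply half-maximal potency below 2 µM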;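 note: 0% = DMSO untreated growth and 100% = chloroquine plus artemisinin killed control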). Particulars: P. falciparum Dd2 in RBCs, LDH growth readout, 72 h; at 2 µM; stronger effect = higher value.
Assay [2] can be described thus: HepG2 cytotoxicity, primary screen, cytotoxicity control for P. falciparum antimalarial project, cell-based, ATP luminescence (AID 2303;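 active = inhibition above 50%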;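 note: 0% = DMSO wells and 100% = digitonin-killed cells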). The note with it: HepG2 viability, 24-48 h, at 10 µM, stronger effect = higher value.
Assay [3] concerns the target L-lactate dehydrogenase (Plasmodium falciparum (isolate CDC / Honduras)) (UniProt Q27743). In words: PfLDH activity inhibition – cell lysate, 3D7 strain, counter-screen for P. falciparum growth inhibition project (AID 2304).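 Note: 0% = vehicle and 100% = reference inhibitor.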 The note with it: P. falciparum 3D7 crude extract, LDH APAD/NBT absorbance; at 2 µM; stronger effect = higher value.
A short description of assay [4]: inhibition of 3D7 malaria parasite growth – strain 3D7 (AID 2306).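 Note: 0% = DMSO wells and 100% = chloroquine plus artemisinin control wells.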 The note with it: P. falciparum 3D7 erythrocytic growth, LDH absorbance, 72 h; at 2 µM; stronger effect = higher value.
The target of assay [5] is Calcium-dependent protein kinase 1 (Plasmodium falciparum (isolate 3D7)) (UniProt P62344). In words: PfCDPK1 kinase inhibitors, biochemical, TCAMS library (AID 1159585; cut-off not given, nearly all actives have IC50 up to about 0.98 µM;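 note: inhibitors leave more ATP so luminescence rises with inhibition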). Particulars: recombinant PfCDPK1, Kinase-Glo ATP depletion luminescence. In general terms: Kinase-Glo reads ATP consumption through a luciferase reaction.
Assay [6] has as its target Plasmodium falciparum protein kinase 6 (PK6, PF3D7_1337100) (UniProt Q8IDW1). Put plainly: PfPK6 kinase inhibitors, biochemical, TCAMS library (AID 1159586). Particulars: recombinant PfPK6, Kinase-Glo ATP depletion luminescence.
For assay [7], the target named is Protein kinase 7 (PK7), Plasmodium falciparum 3D7 (PF3D7_0213400) (UniProt Q7YTF7). Put plainly: inhibition of Plasmodium PK7 catalytic activity – biochemical, TCAMS antimalarial set, Kinase-Glo luminescence (AID 1159587). Particulars: recombinant PfPK7, Kinase-Glo ATP depletion luminescence.
The target of assay [8] is Calcium-dependent protein kinase 4 (Plasmodium falciparum (isolate 3D7)) (UniProt Q8IBS5). In words: PfCDPK4 kinase inhibitors, biochemical, TCAMS library (AID 1159588; cut-off not given, nearly all actives have IC50 up to about 0.91 µM). Particulars: recombinant PfCDPK4, Kinase-Glo ATP depletion luminescence.

Values without a mark were called inactive. For some assays here: Entries with a potency or affinity are not part of this list. Activity calls are given as the source filed them. Unless noted, the rule behind the calls is not given here.

Chain of Plasmodium falciparum protein kinase 6 (PK6, PF3D7_1337100) (Q8IDW1 1-305): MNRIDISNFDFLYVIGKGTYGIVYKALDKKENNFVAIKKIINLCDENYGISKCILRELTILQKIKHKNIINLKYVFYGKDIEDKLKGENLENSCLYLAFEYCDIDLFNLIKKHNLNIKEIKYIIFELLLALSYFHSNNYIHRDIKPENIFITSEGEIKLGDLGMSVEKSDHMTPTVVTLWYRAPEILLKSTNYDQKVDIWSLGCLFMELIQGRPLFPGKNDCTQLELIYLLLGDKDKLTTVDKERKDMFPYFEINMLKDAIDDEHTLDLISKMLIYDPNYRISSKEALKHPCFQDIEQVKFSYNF
Chain of Protein kinase 7 (PK7), Plasmodium falciparum 3D7 (PF3D7_0213400) (Q7YTF7 1-343): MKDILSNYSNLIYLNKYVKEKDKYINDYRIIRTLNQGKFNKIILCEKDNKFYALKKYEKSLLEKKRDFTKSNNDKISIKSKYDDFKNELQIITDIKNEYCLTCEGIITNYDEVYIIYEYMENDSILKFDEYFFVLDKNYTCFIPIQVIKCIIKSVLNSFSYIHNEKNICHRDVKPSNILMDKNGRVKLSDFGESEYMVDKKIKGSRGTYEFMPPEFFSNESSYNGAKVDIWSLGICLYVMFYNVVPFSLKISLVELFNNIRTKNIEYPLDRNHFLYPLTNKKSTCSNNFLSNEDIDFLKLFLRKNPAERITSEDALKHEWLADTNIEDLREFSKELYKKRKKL
Chain of L-lactate dehydrogenase (Plasmodium falciparum (isolate CDC / Honduras)) (Q27743 whole entry, looked up): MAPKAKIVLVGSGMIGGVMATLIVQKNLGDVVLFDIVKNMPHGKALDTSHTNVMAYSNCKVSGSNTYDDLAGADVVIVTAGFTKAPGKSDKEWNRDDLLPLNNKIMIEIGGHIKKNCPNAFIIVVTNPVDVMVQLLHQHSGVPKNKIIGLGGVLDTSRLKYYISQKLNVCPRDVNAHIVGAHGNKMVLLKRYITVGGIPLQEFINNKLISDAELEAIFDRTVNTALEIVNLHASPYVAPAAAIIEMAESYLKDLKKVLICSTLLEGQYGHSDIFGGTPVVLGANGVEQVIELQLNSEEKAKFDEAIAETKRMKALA
Chain of Calcium-dependent protein kinase 4 (Plasmodium falciparum (isolate 3D7)) (Q8IBS5 whole entry, looked up): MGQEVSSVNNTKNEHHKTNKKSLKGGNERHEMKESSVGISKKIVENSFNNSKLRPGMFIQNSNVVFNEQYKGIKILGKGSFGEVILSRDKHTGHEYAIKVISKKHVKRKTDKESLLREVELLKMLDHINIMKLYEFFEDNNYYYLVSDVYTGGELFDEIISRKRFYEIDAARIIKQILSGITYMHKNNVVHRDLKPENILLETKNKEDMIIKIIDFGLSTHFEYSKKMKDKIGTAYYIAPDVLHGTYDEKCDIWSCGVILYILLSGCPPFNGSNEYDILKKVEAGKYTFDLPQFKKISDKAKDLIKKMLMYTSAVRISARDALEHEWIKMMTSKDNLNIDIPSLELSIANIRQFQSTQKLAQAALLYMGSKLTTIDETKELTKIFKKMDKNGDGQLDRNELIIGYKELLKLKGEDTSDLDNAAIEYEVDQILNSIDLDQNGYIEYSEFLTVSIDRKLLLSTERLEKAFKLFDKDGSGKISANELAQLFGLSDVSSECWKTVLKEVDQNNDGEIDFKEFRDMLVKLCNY
Chain of Calcium-dependent protein kinase 1 (Plasmodium falciparum (isolate 3D7)) (P62344 whole entry, looked up): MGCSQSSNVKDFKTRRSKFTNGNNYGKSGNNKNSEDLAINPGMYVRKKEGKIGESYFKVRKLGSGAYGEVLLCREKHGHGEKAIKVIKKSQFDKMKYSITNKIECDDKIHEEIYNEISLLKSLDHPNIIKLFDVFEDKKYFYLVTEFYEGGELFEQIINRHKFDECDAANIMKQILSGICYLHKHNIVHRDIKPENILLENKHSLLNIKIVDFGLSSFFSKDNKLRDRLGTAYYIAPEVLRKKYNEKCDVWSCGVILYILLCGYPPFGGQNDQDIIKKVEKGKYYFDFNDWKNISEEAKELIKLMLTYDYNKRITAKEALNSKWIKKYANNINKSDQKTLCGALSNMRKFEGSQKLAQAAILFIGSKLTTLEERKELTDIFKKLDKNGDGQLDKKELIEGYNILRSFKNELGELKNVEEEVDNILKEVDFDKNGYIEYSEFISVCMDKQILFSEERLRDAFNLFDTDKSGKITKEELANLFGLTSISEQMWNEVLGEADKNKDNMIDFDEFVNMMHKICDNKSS

For the molecule `COc1ccc(-c2cccc(NC(=O)c3ccc(C#N)cc3)c2)cc1CN1CCCC1`, the growth inhibition in assay [1] is 15%; in assay [4] it was 98% (active). In addition, the values for the inhibition in assay [2] and in assay [3] were 30% and -5%, respectively. In addition, the outcome in assay [5], in assay [6], in assay [7] and in assay [8] was inactive.

With `O=C(NC1CC1)c1cnc(N2CCC(OCc3ccccc3)CC2)c(Cl)c1`, the growth inhibition in assay [1] is 71% (active); in assay [4], 90% (active). The inhibition – broadly, the change of the read-out against control, counted positive when it falls – in assay [2] is -5%; in assay [3] it was -2%. The result in assay [5], in assay [6], in assay [7] and in assay [8] was inactive.

With `CC(C)Cn1c(Sc2ccc(C#N)c([N+](=O)[O-])c2)nnc1-c1ccc(N(C)C)cc1`, the growth inhibition in assay [1] and in assay [4] was 98% (active) in each case. For the same molecule, the inhibition in assay [2] and in assay [3] was 4% in each case. The outcome in assay [5], in assay [6], in assay [7] and in assay [8] was inactive.

For the molecule `CCc1cccc(NC(=O)/C=C/c2ccc3c(c2)CN(C)CC3)c1`, the growth inhibition in assay [1] is 91% (active); in assay [4] it was 94% (active). Besides, the inhibition in assay [2] is 8%; in assay [3], -1%. Besides, the result in assay [5], in assay [6], in assay [7] and in assay [8] was inactive.

For the molecule `Cc1nc(NCCc2cnc[nH]2)cc(NCc2ccccc2)n1`, the growth inhibition in assay [1] was 5%; in assay [4], 100% (active). Further, the inhibition is 5% in assay [2] and -2% in assay [3]. In addition, the result in assay [5], in assay [6], in assay [7] and in assay [8] was inactive.

As to `O=C(NCc1cccs1)[C@H](Cc1ccccc1)Nc1ccnc(NCCc2ccccc2)n1`, the growth inhibition was 59% (active) in assay [1] and 85% (active) in assay [4]. The inhibition in assay [2] is -1%; in assay [3] it was -2%. Also, the result in assay [5], in assay [6], in assay [7] and in assay [8] was inactive.

Turning to `CCCC1(NC[C@@H](O)[C@H](Cc2ccccc2)NC(=O)c2cc(NCC)cc(N3CCCCS3(=O)=O)c2)CCCCC1`, the growth inhibition is 98% (active) in assay [1] and 101% (active) in assay [4]. Moreover, the inhibition in assay [2] was 4%; in assay [3], -4%. Moreover, the outcome in assay [5], in assay [6], in assay [7] and in assay [8] was inactive.

Turning to `CCCNCc1ccc(-c2ccc(CN(CC3CCCO3)C(=O)C3CC(=O)c4ccccc43)cc2)nc1` (configuration not stated), the growth inhibition is 65% (active) in assay [1] and 101% (active) in assay [4]. The inhibition in assay [2] was 0%; in assay [3] it was 3%. Besides, the outcome in assay [5], in assay [6], in assay [7] and in assay [8] was inactive.

As for `CCc1ccc(CN2CCC(CNC(=O)c3cc(-c4ccccc4F)cs3)C2)cc1` (configuration not stated), the figures for the growth inhibition in assay [1] and in assay [4] were 3% and 100% (active), respectively. Moreover, the inhibition is 29% in assay [2] and -2% in assay [3]. Further, the result in assay [5], in assay [6], in assay [7] and in assay [8] was inactive.

For `CC1(C)N=C(N)N=C(N)N1OCCCOc1cc(Cl)ccc1Cl`, the growth inhibition in assay [1] and in assay [4] was 96% (active) throughout. Further, the inhibition was 64% (active) in assay [2] and -1% in assay [3]. Further, the outcome in assay [5], in assay [6], in assay [7] and in assay [8] was inactive.

`CCN(CC)CCCN1CCN(C(=O)c2cccc(-c3noc(C(F)(F)F)n3)c2)CC1`: the results for the growth inhibition in assay [1] and in assay [4] were 74% (active) and 91% (active), respectively. Also, the values for the inhibition in assay [2] and in assay [3] were -10% and 7%, respectively. For the same molecule, the outcome in assay [5], in assay [6], in assay [7] and in assay [8] was inactive.

On to `O=C(Nc1ccc(C(=O)Nc2cccc(C3=NCCN3)c2)cc1)Nc1ccc(C2=NCCN2)cc1`, for which the values for the growth inhibition in assay [1] and in assay [4] were 98% (active) and 96% (active), respectively. For the same molecule, the inhibition was -16% in assay [2] and -4% in assay [3]. Moreover, the result in assay [5], in assay [6], in assay [7] and in assay [8] was inactive.

Take `CCN(CCCN1CCCCC1)c1cc(C)nc(Nc2ccc(F)c(C(F)(F)F)c2)n1`: the growth inhibition in assay [1] was 93% (active); in assay [4], 100% (active). Moreover, the inhibition in assay [2] was 32%; in assay [3], 0%. Also, the result in assay [5], in assay [6], in assay [7] and in assay [8] was inactive.

Regarding `Cn1nc(-c2cccc(CNC3CCc4ccccc43)c2)c2cnc(NCCCN3CCCC3)nc21` (configuration not stated), the growth inhibition in assay [1] was 15%; in assay [4], 99% (active). Further, the inhibition in assay [2] was 29%; in assay [3] it was -2%. Moreover, the result in assay [5], in assay [6], in assay [7] and in assay [8] was inactive.

Turning to `O=S1N=C(NCCCN(Cc2cccs2)c2ccccn2)C(NCc2ccccc2)=N1` (configuration not stated), the growth inhibition is 25% in assay [1] and 92% (active) in assay [4]. Further, the figures for the inhibition in assay [2] and in assay [3] were 10% and 0%, respectively. Also, the result in assay [5], in assay [6], in assay [7] and in assay [8] was inactive.

Take `CC(C)C(C(=O)Nc1ccc2c(c1)OCO2)c1ccc(Cl)cc1` (configuration not stated): the growth inhibition is 89% (active) in assay [1] and 98% (active) in assay [4]. In addition, the inhibition in assay [2] was 25%; in assay [3] it was -7%. In addition, the outcome in assay [5], in assay [6], in assay [7] and in assay [8] was inactive.

For `CCOC(=O)C1=C(C)NC2=C(C(=O)CC(C)(C)C2)C1c1ccc(Cl)cc1` (configuration not stated), the growth inhibition in assay [1] was 84% (active); in assay [4], 96% (active). The inhibition was 4% in assay [2] and 1% in assay [3]. For the same molecule, the result in assay [5], in assay [6], in assay [7] and in assay [8] was inactive.

As to `O=C(NC1CCN(c2ccnc3cc(Cl)ccc23)C1)c1ccccc1F` (configuration not stated), the growth inhibition was 71% (active) in assay [1] and 101% (active) in assay [4]. Besides, the inhibition in assay [2] was 8%; in assay [3], 4%. Moreover, the outcome in assay [5], in assay [6], in assay [7] and in assay [8] was inactive.

In the case of `CCCN(CCC)CCCN(CCCN(CCC)CCC)c1cc(C)nc(Nc2ccc3cc(Br)ccc3c2)n1`, the growth inhibition in assay [1] is 99% (active); in assay [4] it was 98% (active). For the same molecule, the inhibition is 99% (active) in assay [2] and 1% in assay [3]. In addition, the outcome in assay [5], in assay [6], in assay [7] and in assay [8] was inactive.
